About 1,500 (3.8%) of roughly 39,000 compounds were called active. The full list was thinned out, with actives kept by preference.
Test system: HSkMC (human skeletal muscle cells)
Assay: cytotoxicity call (relative viability < 0.9)
Settings: 10 µM

Row | SMILES | cytotoxicity call
1 | Cc1cc(C(=O)Nc2ccc3c(c2)C(=O)N(C)[C@@H]2CC[C@H](CC(=O)NCC(F)(F)F)O[C@@H]2CO3)no1 | inactive
2 | C[C@@H]1CN([C@@H](C)CO)C(=O)c2c(c3ccccc3n2C)-c2ccccc2CO[C@@H]1CN(C)Cc1cccc(C(F)(F)F)c1 | active
3 | COc1ccc([Si](C)(C)[C@H]2[C@H](CCO)O[C@@]3(C(=O)N(Cc4ccccc4)c4ccc(N(C=O)c5ccccc5)cc43)[C@@H]2C)cc1 | inactive
4 | Cc1noc(C)c1NC(=O)Nc1ccc2c(c1)C(=O)N([C@@H](C)CO)C[C@H](C)[C@@H](CN(C)Cc1ccc(Cl)c(Cl)c1)OCCCC[C@@H](C)O2 | inactive
5 | C[C@@H]1CN([C@H](C)CO)C(=O)c2cc(NC(=O)Nc3ccc(C(F)(F)F)cc3)ccc2O[C@@H](C)CCCCO[C@@H]1CN(C)S(=O)(=O)c1cn(C)cn1 | inactive
6 | O=C(N[C@H](c1ccc2ccccc2n1)c1cccs1)C1CCN(Cc2cccc(C(F)(F)F)c2)CC1 | inactive
7 | Cc1noc(C)c1S(=O)(=O)Nc1ccc2c(c1)CC(=O)N([C@H](C)CO)C[C@@H](C)[C@H](CN(C)S(=O)(=O)c1cccs1)O2 | inactive
8 | C[C@@H]1CN([C@@H](C)CO)C(=O)c2cc(NC(=O)Nc3ccc(C(F)(F)F)cc3)ccc2O[C@H]1CN(C)Cc1ccc(Cl)c(Cl)c1 | inactive
9 | C[C@@H]1CN([C@H](C)CO)S(=O)(=O)c2ccc(C#CC3CC3)cc2O[C@@H]1CN(C)Cc1ccc(F)cc1 | inactive
10 | CCn1c(-c2nonc2N)nc2cncc(C(=O)N3CC[C@H](N)C3)c21 | active
11 | Cn1cnc(S(=O)(=O)N2C[C@@H](O)COC[C@@H]3O[C@H](CC(=O)N4CCN(c5ccccc5)CC4)CC[C@H]32)c1 | inactive
12 | C[C@H]1CN([C@@H](C)CO)C(=O)c2cccc(NS(=O)(=O)c3cn(C)cn3)c2O[C@H]1CN(C)S(=O)(=O)c1cccs1 | inactive
13 | C[C@H](CO)N1C[C@H](C)[C@@H](CN(C)Cc2ccc(C(F)(F)F)cc2)Oc2ccc(NC(=O)CCC(F)(F)F)cc2C1=O | inactive
14 | COc1ccc(CN(C)C[C@@H]2OCCCC[C@@H](C)Oc3ccc(NC(=O)Nc4cccc5ccccc45)cc3C(=O)N([C@H](C)CO)C[C@H]2C)cc1 | active
15 | C[C@H](CO)N1C[C@H](C)[C@@H](CN(C)C(=O)Nc2cccc3ccccc23)OCCCC[C@H](C)Oc2ccc(NC(=O)NC3CCCCC3)cc2C1=O | active

— the antibiotic and cytotoxicity screens of Wong et al. (2023)
